# G9a block – qHTS Assay for Inhibitors of Histone Lysine Methyltransferase G9a | hit rate 8.8% among 350,000 | Histone-lysine N-methyltransferase EHMT2 (Homo sapiens), Q96KQ7 | Potency, µM (doses to about 102 µM), inactives show at the highest dose activity, negative = inhibition, usual class: inhibitors | G9a H3K9 monomethylation, AlphaScreen, 2 h; note: % is set by controls: 0 for no effect and ±100 for the full control effect; nearly all actives have a fitted effect of over 75% in size
#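 Enzyme 20 nM + cpd, 15 min RT; add b-H3K9 pep 500 nM / SAM 20 uM; 2 h RT; anti-H3K9me1 Ab 0.5 ug/mL + SA donor / anti-rabbit acceptor beads 20 ug/mL each, 10 min; AlphaScreen read.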
# HP1b binding inh – HTS for Inhibitors of HP1-beta Chromodomain Interactions with Methylated Histone Tails; Chromobox protein homolog 1 (Homo sapiens), P83916; AlphaScreen HP1-beta / biotin-H3K9me3 peptide binding; Potency, µM (top dose mostly 114 µM), for the others: at the top dose activity change, negative = inhibition, usual class: inhibitors; hit rate 0.56% among 390,000; note: nearly all actives have a fitted effect of over 70% in size
#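 Compound inhibition of the preformed complex between 50 nM HP1-beta and 50 nM biotinylated H3K9me3 peptide was read by AlphaScreen. Buffer was PBS pH 7.4 with 0.01% Tween-20. Incubations ran 30 min at room temperature, with 10 ug/mL donor/acceptor beads.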
# BAZ2B block – qHTS Assay for Inhibitors of BAZ2B; AID 504333, 2011; Potency, µM (doses to about 114 µM), inactives show at the highest dose activity change, negative = inhibition, actives largely listed as inhibitors; hit rate 4.4% among 360,000; AlphaScreen BAZ2B-H3K14Ac peptide displacement; Bromodomain adjacent to zinc finger domain protein 2B (Homo sapiens), Q9UIF8; note: % is set by controls: 0 for no effect and ±100 for the full control effect; nearly all actives have a fitted effect of over 60% in size
#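 Protein-peptide AlphaScreen: BAZ2B 50 nM, b-H3K14Ac 50 nM, 1x PBS pH 7.4 + 0.01% Tween-20. Preincubation 30 min RT; cpd 30 min RT (top 110 uM); beads 20 min RT, light-protected.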
# JMJD2A Tudor inh – qHTS Assay for Inhibitors of JMJD2A-Tudor Domain; AlphaScreen JMJD2A-Tudor / H3K4me3 peptide binding; hit rate 4.4% among 390,000; Potency, µM (titrated, usually from 114 µM), inactives show at the top dose activity change, negative = inhibition, most hits filed as inhibitors; AID 504339, 2011; note: % is set by controls: 0 for no effect and ±100 for the full control effect; nearly all actives have a fitted effect of over 50% in size
# GLS inh – qHTS for Inhibitors of Glutaminase (GLS); Glutaminase kidney isoform, mitochondrial (Homo sapiens), O94925; GLS enzymatic activity, qHTS titration; Potency, µM (doses to about 45.5 µM), inactives show top-dose activity change, negative = inhibition, most hits filed as inhibitors; hit rate 0.21% among 410,000; note: % is set by controls: 0 for no effect and ±100 for the full control effect
#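 hKGA in 45 mM KH2PO4 (pH 8.2), 0.02% Tween-20 with compound, then 1mM L-Glutamine (stock as added) plus glutamate oxidase/HRP/Amplex red coupling mix. Fluorescence read initially and after 30 min at RT; signal change reflects glutamate formation.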
# Starred values were filed as active, the others as inactive; ? = inconclusive; / = not tested or not shown; ! = not confirmed by another sample; [ ] = dose if it differs, or a comment. Most compounds without a hit are left out; they make up all but 10% or so of the library. Calls come from the whole dose curve; as a rule, active = well fitted curve in the direction sought with a large enough effect; inconclusive = small, poorly fitted or top-dose-only effect, or another doubt; inactive = no such curve, though single readings can be large; an effect the other way counts as inactive or inconclusive. Potency is the fitted concentration of half-maximal effect.
SMILES,G9a block,HP1b binding inh,BAZ2B block,JMJD2A Tudor inh,GLS inh
Clc1ccc([C@H](Cn2ccnc2)OCc2c(Cl)cccc2Cl)c(Cl)c1,-30.3%[21.5 µM],/,/,/,-1.7%[20 µM]
Cc1c(NC(=O)c2cc(-c3ccc(Cl)cc3)on2)c(=O)n(-c2ccccc2)n1C,-3.5%,5.9%,6.2%,?,-0.2%
COc1ccc(OC)c(NC(=O)N2CCC(N3CCN(Cc4ccc(F)cc4)C(=O)C3=O)CC2)c1,16.6%[59 µM],8.3%,-16.7%,-16.6%,19.6%
CC(C)Oc1ccc(CNC(=O)c2cnc3sc(N4CCCCC4)nn3c2=O)cc1,12.3%[59 µM],58.6%,11.8%,-10.7%,-3.1%
COCc1cc(C)n(CC(=O)NCc2ccccc2)c(=O)c1C#N,6.2%,39.3%,-3.4%,5.0%,-5.7%
O=C1CC(Sc2nnnn2C2CCCCC2)C(=O)N1c1ccccc1 (stereo unspecified),10µM*,1.3%,-3.5%,-16.9%,14.0%
Cn1c2ccccc2c2c(C(=O)N3CCN(c4ccccc4)CC3)cn(C3CCCC3)c(=O)c21,50.1µM*,-29.2%,?,?,4.4%
Nc1ccc(NC(=O)c2cc(Cl)ccc2O)c(Cl)c1,/,13.0%,/,-23.4%,/
COC(=O)C1CCN(C(=O)CSc2nc3ccc(OC)cc3[nH]2)CC1,50.1µM*,20.6%,2.2%,-8.8%,-15.8%
Cc1cccn2c(=O)cc(COc3ccc(NC(=O)C(C)C)cc3)nc12,28.3%[59 µM],19.7%[57 µM],9.7%,-10.7%,4.5%
CN(CC(=O)Nc1ccc(Cl)c(C(F)(F)F)c1)C(=O)c1ccc2c(c1)OCCO2,2.7%,28.0%,10.1%,-8.3%,4.1%
CCc1ccccc1NC(=O)CNC(=O)CCc1nc2sc3c(c2c(=O)[nH]1)CCCC3,?,-4.4%,50.1µM*,?,1.3%
Cc1ccc(CN(C(=O)c2cccs2)C2CCS(=O)(=O)C2)cc1 (stereo unspecified),0.8%,29.5%,-19.5%,6.7%,0.0%
CC(=O)Nc1ccc(S(=O)(=O)N2CCN(CC3CC4C=CC3C4)CC2)cc1 (stereo unspecified),28.2µM*,?,35.5µM*,6.31µM*,-12.8%
CC(=O)Oc1oc(-c2ccccc2)nc1C=Nc1ccc(N(C)C)cc1,-3.7%,17.4%,0.7%,-15.7%,-17.2%
Cc1c(C(=O)N2CCN(c3ncccn3)CC2)sc2nc3n(c(=O)c12)CCCC3,0.8%[59 µM],51.2%,-6.1%,0.0%[57.1 µM],-8.0%
CCCCN(C)C(=O)CCCc1c[nH]c2ccccc12,22.9%[59 µM],2.2%,-6.8%,-20.2%,18.5%
Cc1ccc(C(=O)N/N=C2\SCC(=O)N2c2cc(C)ccc2C)cc1,19.3%[59 µM],16.6%,2.0%,1.3%,3.8%
CCN(CC)CCCn1c(=S)[nH]c2ccccc2c1=O,?,28.9%,-29.8%,56.2µM*,8.5%
Oc1ccc(Br)cc1/C=N/N1CCCCC1,11.2µM*,-6.5%,-4.9%,-26.5%,16.0%
CCN(c1cccc2ccccc12)S(=O)(=O)c1ccc(Cl)nc1,21.9%,37.4%,-2.1%,14.0%,-1.7%
COc1cccc(CC(=O)OCC(=O)N2CCN(c3ccc(F)cc3)CC2)c1,/,5.1%,5.3%,-7.3%,23.1%
O=C(O)c1ccc(-c2sc(Nc3ccccc3)n[n+]2-c2ccccc2)cc1,/,-7.6%,?,44.7µM*,4.7%
CCN(CC)c1ccc(NC(=O)CN2CCN(c3nc(C)cc(C)n3)CC2)cc1,?,?,35.5µM*,-17.8%[11.4 µM],26.3%
COc1ccc(CNc2cc(C)ccn2)c(O)c1,?,27.6%,-15.3%,-17.5%,-7.2%
SMILES,G9a block,HP1b binding inh,BAZ2B block,JMJD2A Tudor inh,GLS inh
O=C(N/N=C/c1ccccn1)c1cc([N+](=O)[O-])cc([N+](=O)[O-])c1,15.4%,20.1%,50.1µM*,56.2µM*,-9.4%
CCn1c(SCC(=O)N2CCOCC2)nc2oc3c(Cl)cc(Cl)cc3c(=O)c2c1=O,39.8µM*,/,?,/,/
Cc1cccc(C)c1NC(=O)N1C(C(=O)O)CSC1C(=O)O (stereo unspecified),?,-6.0%,?,17.8µM*,0.1%
O=c1[nH]c(C2CCCN(S(=O)(=O)c3cccc(F)c3)C2)nc2c1nnn2Cc1ccccc1 (stereo unspecified),?,34.7%,-7.8%,2.1%,-20.1%
CCOc1ccc(NS(=O)(=O)c2ccc(C(=O)NCc3ccncc3)cc2)cc1,8.5%[0.501 µM],20.7%,-1.4%,-4.8%,11.9%
COc1cccc(OC)c1C(=O)N1CCN(Cc2ccccc2C)CC1,31.6µM*,?,50.1µM*,-31.5%[11.4 µM],-17.4%
CCn1cc(Cl)c(C(=O)Nc2nc3ccccc3n2CCN2CCCCC2)n1,-3.7%,4.4%,79.4µM*,?,5.0%
COc1ccc(NC(=O)C(C)Sc2ccccc2)cc1 (stereo unspecified),44.7µM*,23.4%,-9.9%,-0.8%,8.7%
CCn1c2ccccc2c2nc3cc(S(=O)(=O)N4CCOCC4)ccc3nc21,2.24µM*,?,0.5%,-8.7%[57.1 µM],0.8%
CC(C)c1ccc(C2C(C(=O)c3ccco3)=C(O)C(=O)N2CCN2CCOCC2)cc1 (stereo unspecified),50.1µM*,30.5%,-6.7%,-11.6%,7.8%
COc1cc(C2CC(=O)Nc3cc4c(cc32)OCO4)cc(OC)c1O (stereo unspecified),?,7.8%,-27.9%,-19.5%,8.1%
CCc1ccc(C(=O)NNc2ccc(C)c(Cl)c2)cc1,7.94µM*,-10.2%,-22.4%,-29.9%,-33.1%
O=C(COc1c(CO)cc(Br)cc1CO)NC1CCCc2ccccc21 (stereo unspecified),11.1%,-1.9%,-4.0%,-7.2%,1.1%
COc1ccc2cc(/C=C/C(=O)N3CCN(CC(=O)N4CCCCCC4)CC3)ccc2c1,70.8µM*,42.1%,-17.0%,-22.5%,2.6%
Cc1ccc(-c2ccc(/C=C3\SC(N4CCOCC4)=NC3=O)o2)cc1,31.6µM*,-28.8%,/,-15.8%[11.4 µM],?
CCOC(=O)c1c(C)[nH]c(C)c1C(=O)CSc1nnc(N)s1,1.0%,10.0%,-7.7%,-16.7%,4.5%
COc1ccc(CCNCC(=O)Nc2ccc(C)c(Br)c2)cc1OC,39.8µM*,?,?,50.1µM*,-7.5%
CNCCCOc1ccc(C)cc1OC,/,-36.9%,39.8µM*,1.58µM*,-10.1%
